# PrP UTR inh = inhibition of PrP 5' UTR reporter expression; cell-based PrP 5' UTR mRNA reporter, plate reader; inhibition, % (no concentration beside the values); 340,000 tested, 0.35% active; AID 488862; in the data active = inhibition above about 52%; note: 0 = median of the neutral control wells
# PrPC TRFRET = cell surface PrPC inhibition, primary TR-FRET screen | P04156 | inhibition, % at 13.8 µM | 370,000 tested, 0.43% active | TR-FRET read-out | AID 720596; in the data active = inhibition above about 24%; note: 0% = median of the test wells and 100% = reference compound wells
# FadD28 binding = M. tuberculosis FadD28 bisubstrate binding inhibition. FadD28 bisubstrate probe binding, fluorescence polarization. inhibition, % at 12.5 µM. 360,000 tested, 0.22% active; in the data active = inhibition above about 8.5%, passing the limit was not always enough
# Vc quorum ag = inducers of Vibrio cholerae quorum light production without autoinducers. V. cholerae BH1578 lux reporter, luminescence, 6 h. activation, % at 18.7 µM. 350,000 tested, 0.16% active. AID 588436; in the data active = activation mostly above about 9.7%, no sharp cut-off
# PriA SSB inh = inhibitors of Klebsiella pneumoniae PriA binding to SSB C-terminal tail; AlphaScreen SSBct-PriA binding, biotinylated peptide; inhibition, % at 33 µM; 430,000 tested, 0.6% active; in the data active = inhibition mostly above about 37%, no sharp cut-off; inactive = mostly below about 20%;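 note: plate controls were negative control peptide for no effect and reference peptide for full effect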
# PrPC confirm = confirmation of inhibitors of cell surface human prion protein; 1,500 tested, 65% active; inhibition, % at 13.8 µM; cell surface PrPC level, TR-FRET; AID 743200; shares compounds with PrPC TRFRET; in the data active = inhibition above about 25%
# LD9 tox = kills or reduces viability of LD9 cells in PrPc counter-screen. shares compounds with PrPC TRFRET. LD9 cells cytotoxicity, luminescence viability. inhibition, % at 13.8 µM. 1,500 tested, 29% active. AID 743201; in the data active = inhibition above about 9.5%
# The depositor's hits bear a star; i = inactive; . = no result shown; ! = a repeat was not active. Only some compounds are listed: those with a hit (about 1.4% of all), similar ones and a draw of the others.
SMILES,PrP UTR inh,PrPC TRFRET,FadD28 binding,Vc quorum ag,PriA SSB inh,PrPC confirm,LD9 tox
CS(=O)(=O)N1CCCCC1c1cc(C(=O)Nc2ccc3c(c2)OCO3)no1 (stereo unspecified),.,-3,-1,0,.,.,.
CC(=NNC(=O)c1ccc(=O)[nH]n1)c1cccnc1,.,.,.,.,1,.,.
Cc1ccc(C)c(OCCC(=O)OCC(=O)NC(=O)NC2CCCC2)c1,1,-3,2,i,-11,.,.
COC(=O)/C=C/S(=O)(=O)c1ccc(NC(C)=O)cc1,-5,77*,-2,i,-16,-1,94*
O=C(CCl)Nc1nc(-c2ccco2)c(-c2ccco2)s1,-18,44*,-2,0,12,32*,-5
Cc1ccc(C(=O)CSc2cccc3cccnc23)c(C)c1,.,.,.,.,17,.,.
Cc1ccccc1NC1=C(C(=O)c2ccccc2)N(C)S(=O)(=O)c2ccccc21,-6,-2,-1,11,1,.,.
c1ccc(-c2nc3ccccc3[nH]2)cc1,-43,3,-4,i,-12,.,.
NC(=O)CSc1nc(-c2ccccc2)nc2ccccc12,-9,70*,.,i,-1,72*,-9
CCN(CC1COc2ccccc2O1)C(=S)NCCCN(C)C (stereo unspecified),-9,-13,0,i,-6,.,.
COc1ccc(C(=O)NCc2ccc3c(c2)cc(C)n3C)cc1,-21,66*,1,0,-5,9,-5
COc1ccccc1C(=O)NCCC(=O)N1CCN(c2ccc(C(F)(F)F)cn2)CC1,-1,5,-2,i,-7,.,.
O=C(Cc1cccs1)Nc1cccc(C(=O)Nc2ccco2)c1,-19,27*,-6,i,0,10,-7
O=C(Nc1nncs1)c1cc2c(s1)CCC2,-3,3,-4,i,-1,.,.
COc1cc(/C=C\C(=O)NCc2ccc3c(c2)cc(C)n3C)cc(OC)c1OC,-33,68*,-2,0,16,8,-6
COc1ccccc1Cn1c(=S)[nH]c2ccccc2c1=O,3,62*,-2,-13,-7,90*,-1
Cc1onc(-c2ccccc2Cl)c1C(=O)OCC(=O)N1CCCc2ccccc21,-3,30*,-9,0,-3,6,2
CCCn1c(=O)c(C(=O)NCC2CCCO2)c(O)c2ccccc21 (stereo unspecified),-16,10,-6,1,-25,.,.
CCOC(=O)C(C)Sc1nc(-c2ccco2)cc(C(F)(F)F)c1C#N (stereo unspecified),0,33*,-3,i,3,49*,-1
O=C(Nc1nc(-c2nc3ccccc3s2)cs1)c1cccs1,.,.,.,.,2,.,.
Cn1nc2c(c1NC(=O)c1cc3ccccc3oc1=O)CCC2,.,.,.,.,-2,.,.
COc1cc(N=C2C(=O)N3c4c(cccc42)C(C)=CC3(C)C)cc(OC)c1,10,-2,-1,i,7,.,.
Cc1nc2ccc(Br)cc2c(-c2ccccc2)c1C(=O)O,-53,62*,-1,i,-4,82*,1
O=c1cc(CNc2cc(C(F)(F)F)cc(C(F)(F)F)c2)nc2sccn12,-21,29*,-1,0,-22,20,-7
O=C(NCCc1ccccn1)c1ccc(OC2CCN(CCc3ccccc3)CC2)cc1,-64,45*,0,0,-5,-1,7
SMILES,PrP UTR inh,PrPC TRFRET,FadD28 binding,Vc quorum ag,PriA SSB inh,PrPC confirm,LD9 tox
CC(C)(C)n1c(O)c(C=Nc2ccc3c(c2)CCC3)c(=O)[nH]c1=O,-5,29*,-2,i,-18,3,-4
c1ccc(Cc2nnc(Sc3ccccc3)c3ccccc23)cc1,-70,53*,-3,-1,-2,71*,-14
Cc1cc2cc(CNC(=O)c3ccc4c(c3)OCO4)ccc2n1C,-1,53*,-3,i,39*!,10,-1
O=S(=O)(c1ccccc1)c1nc(-c2ccccc2)oc1N1CCCC1,-8,-2,-2,-3,-4,.,.
Cc1ccc(-c2c(CC(=O)O)c(C)nc3sc4c(c23)CCCC4)cc1,-17,36*,-4,1,1,44*,-4
Clc1ccc(-c2nc3ccc(Br)cn3c2Cc2cccc(Cl)c2)cc1,.,30*,-6,.,.,53*,-4
CC1=C(C)[N+](=O)C2(O)CCCCC2(C)N1[O-] (stereo unspecified),-15,36*,-3,1,-8,4,-4
NC(=O)c1cc(NC(=O)c2cc(Br)c(Br)s2)cc(C(N)=O)c1,-25,46*,-11,3,6,47*,0
COc1cc(/C=N/n2nnnc2N)ccc1O,-47,-4,-1,0,.,.,.
CCCCCCCn1c2c(c(=N)c3ccccc31)CCC2,-28,30*,-2,i,-4,31*,15*
Brc1cc2[nH]cnc2c2ccccc12,-12,61*,-7,-6,-7,79*,-8
O=C(NCCN1CCN(c2ccccc2)CC1)c1ccccc1F,-10,0,1,i,16,.,.
O=C(Nc1ccn(Cc2ccccc2F)n1)c1ccc(COc2ccccc2Cl)cc1,20,42*,-3,-3,-2,31*,1
CCOC(=O)NC(=O)CSc1ccc2ccccc2n1,-18,49*,0,0,-13,49*,-9
CSc1ccc(C(=O)Nc2nc(-c3ccccn3)cs2)cc1[N+](=O)[O-],.,.,.,.,33,.,.
CCc1ccc(C(=O)NNc2cc(Cl)ccc2Cl)cc1,-19,28*,-1,0,-16,25*,5
COc1ccc(C(=O)/C=C/c2ccc(-c3ccc(F)cc3)o2)cc1,.,.,.,.,8,.,.
Cc1csc(NC(=O)C2CCN(c3cc(C4CC4)ncn3)CC2)n1,.,.,.,.,-10,.,.
O=C(O)c1cc(-c2ccccc2Br)n[nH]1,.,.,.,.,1,.,.
CCN(CC)c1ccc(/C=N/NC(=O)CN2CCCc3ccccc32)cc1,-38,3,0,-1,.,.,.
COc1ccc(S(=O)(=O)NCC2CCN(C)CC2)cc1F,.,.,.,.,-16,.,.
CC1CCC2(CC1)C(Nc1cccc(Cl)c1)=NC(=S)N2CC#N (stereo unspecified),-9,36*,-2,i,8,39*,-7
C/C(=N\N(C)C)C1=C(O)c2ccccc2C1=O,-22,-7,0,0,.,.,.
Cn1c(=O)c([N+](=O)[O-])c(Cl)c2ccccc21,-20,57*,-2,0,-5,50*,98*
Cc1cccc2cc(C(c3nnnn3Cc3ccccc3)N3CCN(c4ccccc4)CC3)c(=O)[nH]c12 (stereo unspecified),-10,59*,-1,i,-11,3,-2
